Where “and” joins values, the source holds several entries; their conditions need not be identical. Equal values may be shown once. Records with an inconclusive call do not appear. Where a call stands in place of a potency, no number is given. Some compounds were tested as several samples or in several runs, with calls that do not always agree. Calls of active or inactive are those of the source. Unless noted, calls follow the shape of the full dose curve.
What was measured:
[1] = Nuclear factor erythroid 2-related factor 2/antioxidant responsive element (Nrf2/ARE) small molecule agonists: qHTS cell viability counter screen in human keratinocytes (AID 1919968; active = well fitted curve in the direction sought with a large enough effect in the repeat runs; an effect the other way counts as inactive or inconclusive; also: nearly all actives have a fitted effect of over 55% in size)
How it was run: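 CellTiter-Fluor fluorescence, read 1 h after reagent, gave viability in the same wells as the ARE-luciferase assay. KeratinoSens cells (1,500/well) had 23 h compound exposure at 37 C/5% CO2 following 5 h plating.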

[2] = Nuclear factor erythroid 2-related factor 2/antioxidant responsive element (Nrf2/ARE) small molecule agonists: luciferase reporter gene qHTS assay in human keratinocytes (AID 1919969); also: nearly all actives have a fitted effect of over 35% in size; also: potency is read from the fitted curve at half-maximal effect
[3] = biological target: Gonadotropin-releasing hormone receptor (Homo sapiens) (UniProt P30968); test: Human gonadotropin-releasing hormone receptor (GnRHR) small molecule agonists, calcium flux assay in GnRHR-HEK293 cells (AID 1920063); also: nearly all actives have a fitted effect of over 35% in size
Gonadotropin-releasing hormone receptor (Homo sapiens), sequence (P30968 whole entry, looked up): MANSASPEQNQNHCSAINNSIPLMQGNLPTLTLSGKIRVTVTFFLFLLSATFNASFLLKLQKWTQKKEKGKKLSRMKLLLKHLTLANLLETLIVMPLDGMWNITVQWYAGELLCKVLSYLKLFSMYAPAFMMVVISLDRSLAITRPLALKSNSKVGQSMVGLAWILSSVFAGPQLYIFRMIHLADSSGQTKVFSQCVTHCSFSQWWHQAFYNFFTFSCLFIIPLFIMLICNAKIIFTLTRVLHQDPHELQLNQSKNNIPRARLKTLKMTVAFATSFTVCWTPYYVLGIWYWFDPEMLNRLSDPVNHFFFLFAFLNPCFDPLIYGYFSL
How it was run: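 Agonist mode: compounds at 15 concentrations, in triplicate, went onto calcium dye-loaded GnRHR-HEK293 cells. Intracellular calcium was then followed as 480/540 nm fluorescence at 1 s intervals over 3 min.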

[4] = biological target: KiSS-1 receptor (Homo sapiens) (UniProt Q969F8); test: Human kisspeptin (KISS1R) small molecule agonists, calcium flux assay in KISS1R-HEK293 cells (AID 1920064; active = well fitted curve in the direction sought with a large enough effect in the repeat runs; an effect the other way counts as inactive or inconclusive)
KiSS-1 receptor (Homo sapiens), sequence (Q969F8 whole entry, looked up): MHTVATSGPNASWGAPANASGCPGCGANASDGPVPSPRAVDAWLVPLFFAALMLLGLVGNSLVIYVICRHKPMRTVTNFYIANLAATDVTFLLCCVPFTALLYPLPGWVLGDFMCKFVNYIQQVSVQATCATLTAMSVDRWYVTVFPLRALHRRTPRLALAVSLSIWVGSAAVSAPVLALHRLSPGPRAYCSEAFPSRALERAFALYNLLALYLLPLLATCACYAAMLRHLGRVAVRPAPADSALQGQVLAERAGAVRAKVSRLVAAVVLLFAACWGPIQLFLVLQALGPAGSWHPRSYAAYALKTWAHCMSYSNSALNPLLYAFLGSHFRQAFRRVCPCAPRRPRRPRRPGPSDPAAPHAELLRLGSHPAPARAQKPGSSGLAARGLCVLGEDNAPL
How it was run: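 Agonist mode: intracellular calcium rise tracked at 1 s intervals over 3 min (480/540 nm) immediately after compound addition to dye-loaded KISS1R-HEK293 stable cells. Each compound tested at 15 concentrations in triplicate.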

[5] = G protein-coupled receptor (GPCR) small molecule agonists, calcium flux assay: HEK293 wild type cell line counter screen (AID 1920065)
How it was run: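 Calcium flux counter screen: compound added in agonist mode at 15 concentrations in triplicate to dye-loaded parental HEK293 cells. Fluorescence (480/540) read kinetically for 3 min; ATP served as positive control.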

[6] = p53 small molecule agonists, cell-based qHTS assay with human liver microsomes (AID 1963577);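 also: p53 response element beta-lactamase reporter cells with liver microsomes plus NADPH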
How it was run: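 Steps: plate p53RE-bla cells, incubate 5 h at 37 C; add compound in DMSO; add microsomes (0.5 mg/mL final) and NADPH (0.5 mg/mL final); incubate 16 h at 37 C; add LiveBLAzer, 2 h RT; read fluorescence.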

[7] = p53 small molecule agonists, cell-based qHTS assay with rat liver microsomes (AID 1963578)
How it was run: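 Metabolic activation is supplied by rat liver microsomes with NADPH (each 0.5 mg/mL final). p53RE-bla cells incubate with compound 16 h at 37 C; reporter activity is measured by LiveBLAzer fluorescence.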

[8] = p53 small molecule agonists, cell-based qHTS assay with human liver microsomes: qHTS cell viability counter screen (AID 1963579); also: nearly all actives have a fitted effect of over 45% in size
How it was run: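 After the 460/530 nm beta-lactamase read, CellTiter-Glo was added to the same wells and luminescence measured after 30 min at room temperature, giving viability of p53RE-bla cells treated 16 h with compounds plus microsomes and NADPH.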

[9] = p53 small molecule agonists, cell-based qHTS assay with rat liver microsomes: qHTS cell viability counter screen (AID 1963580); also: nearly all actives have a fitted effect of over 45% in size
How it was run: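 Rat liver microsome (0.5 mg/mL final) and NADPH (0.5 mg/mL final) co-incubation with compounds for 16 h at 37 C on HCT-116 p53RE-bla cells; cytotoxicity taken from intracellular ATP luminescence.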

[10] = p53 small molecule agonists, cell-based qHTS assay: qHTS cell viability counter screen (AID 1963581); also: nearly all actives have a fitted effect of over 45% in size
How it was run: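 Counter screen read by CellTiter-Glo luminescence (ATP content, 30 min at room temperature), run in the same wells as the beta-lactamase reporter read. HCT-116 p53RE-bla cells saw compounds for 16 h at 37 C.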

[11] = p53 small molecule agonists, cell-based qHTS assay (AID 1963582; active = well fitted activation curve with a large enough effect in the signal ratio in the repeat runs, not every such curve was filed as active; the % refers to the signal ratio)
How it was run: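 Read-out is beta-lactamase FRET fluorescence after 2 h at room temperature with LiveBLAzer B/G substrate. p53 response element-bla cells were treated 16 h at 37 C with compounds in DMSO, added 5 h after seeding.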

[12] = biological target: 5-hydroxytryptamine receptor 2A (Homo sapiens) (UniProt P28223); test: 5-hydroxytryptamine receptor 2A (HTR2A) small molecule antagonists, cell-based qHTS assay (AID 1963586); also: nearly all actives have a fitted effect of over 45% in size; also: potency is read from the fitted curve at half-maximal effect
5-hydroxytryptamine receptor 2A (Homo sapiens), sequence (P28223 whole entry, looked up): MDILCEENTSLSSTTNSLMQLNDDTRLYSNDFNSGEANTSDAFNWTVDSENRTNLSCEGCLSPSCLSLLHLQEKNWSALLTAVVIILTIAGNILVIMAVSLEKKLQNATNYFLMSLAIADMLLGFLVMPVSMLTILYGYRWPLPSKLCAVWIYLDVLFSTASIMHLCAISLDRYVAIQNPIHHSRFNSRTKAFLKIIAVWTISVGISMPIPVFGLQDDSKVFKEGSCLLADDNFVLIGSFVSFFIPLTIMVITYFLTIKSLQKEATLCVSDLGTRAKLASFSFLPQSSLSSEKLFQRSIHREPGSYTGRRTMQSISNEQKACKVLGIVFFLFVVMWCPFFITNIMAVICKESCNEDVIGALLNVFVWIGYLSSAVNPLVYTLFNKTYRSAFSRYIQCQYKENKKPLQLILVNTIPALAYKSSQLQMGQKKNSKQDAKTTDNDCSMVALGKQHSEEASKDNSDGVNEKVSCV
How it was run: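 CHO cells stably expressing human HTR2A were plated for 18 h at 37 C, then loaded with calcium dye for 1 h. Compounds were preincubated 5 min at room temperature before DOI (4 nM solution) was added. Kinetic fluorescence was read for 3 min.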

[13] = biological target: 5-hydroxytryptamine receptor 2A (Homo sapiens) (UniProt P28223); test: 5-hydroxytryptamine receptor 2A (HTR2A) small molecule agonists, cell-based qHTS assay (AID 1963587); also: nearly all actives have a fitted effect of over 30% in size; also: potency is read from the fitted curve at half-maximal effect
How it was run: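 Kinetic calcium-flux fluorescence (2 min, 1 sec intervals) after compound addition in agonist mode. HTR2A-CHO cells were cultured 18 h, then dye-loaded 1 h at 37 C.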

[14] = biological target: Muscarinic acetylcholine receptor M1 (Homo sapiens) (UniProt P11229); test: Cholinergic receptor muscarinic 1 (CHRM1) small molecule antagonists, cell-based qHTS assay (AID 1963588); also: nearly all actives have a fitted effect of over 40% in size
Muscarinic acetylcholine receptor M1 (Homo sapiens), sequence (P11229 whole entry, looked up): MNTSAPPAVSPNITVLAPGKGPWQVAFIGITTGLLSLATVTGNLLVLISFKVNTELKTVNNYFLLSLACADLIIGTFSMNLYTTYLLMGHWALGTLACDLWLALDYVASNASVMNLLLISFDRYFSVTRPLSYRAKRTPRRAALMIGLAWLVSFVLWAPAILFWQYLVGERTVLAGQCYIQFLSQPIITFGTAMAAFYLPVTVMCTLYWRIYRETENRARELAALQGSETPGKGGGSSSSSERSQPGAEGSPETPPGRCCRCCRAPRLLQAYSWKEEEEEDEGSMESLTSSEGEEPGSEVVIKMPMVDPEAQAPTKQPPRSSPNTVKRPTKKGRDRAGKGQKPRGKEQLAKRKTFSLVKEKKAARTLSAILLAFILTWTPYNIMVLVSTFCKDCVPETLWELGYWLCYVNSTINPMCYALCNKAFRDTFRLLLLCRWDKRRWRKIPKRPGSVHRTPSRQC
How it was run: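 Compounds were tested at 15 concentrations in three independent runs. Dye-loaded CHRM1-CHO cells were exposed 5 min at room temperature before stimulation by acetylcholine added at 50nM. Intracellular calcium was read kinetically on FDSS for 3 min.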

[15] = biological target: Muscarinic acetylcholine receptor M1 (Homo sapiens) (UniProt P11229); test: Cholinergic receptor muscarinic 1 (CHRM1) small molecule agonists, cell-based qHTS assay (AID 1963589); also: nearly all actives have a fitted effect of over 35% in size
How it was run: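 Agonist-mode calcium-flux screen: compounds at 15 concentrations, three independent runs, were pin-transferred onto dye-loaded human CHRM1-CHO cells. Fluorescence was then recorded kinetically every second over minutes.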

[16] = cAMP Responsive Elements (CRE) small molecule agonists, cell-based qHTS assay (AID 1963590)
How it was run: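 Agonist mode: compound added to CRE-bla HEK 293T cells (2,000/well, 18 h after plating) for 3 h at 37 C/5% CO2. Reporter activity detected via FRET beta-lactamase substrate, 2 h room-temperature loading.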

[17] = cAMP Responsive Elements (CRE) small molecule antagonists, cell-based qHTS assay (AID 1963591; active = well fitted inhibition curve with a large enough effect in the signal ratio in the repeat runs, not every such curve was filed as active; the % refers to the signal ratio)
How it was run: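 Antagonist mode: compounds are added alongside the adenylyl cyclase activator NKH477 (0.25 uM final) to CRE-bla HEK293T cells for 3 h. LiveBLAzer FRET substrate, 2 h at room temperature, reports bla expression.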

[18] = biological target: Beta-2 adrenergic receptor (Homo sapiens) (UniProt P07550); test: Adrenergic beta2 receptor (ADRB2) small molecule antagonists, cell-based qHTS assay (AID 1963592); also: series mostly up to about 92 µM; nearly all actives have a fitted effect of over 50% in size
Beta-2 adrenergic receptor (Homo sapiens), sequence (P07550 whole entry, looked up): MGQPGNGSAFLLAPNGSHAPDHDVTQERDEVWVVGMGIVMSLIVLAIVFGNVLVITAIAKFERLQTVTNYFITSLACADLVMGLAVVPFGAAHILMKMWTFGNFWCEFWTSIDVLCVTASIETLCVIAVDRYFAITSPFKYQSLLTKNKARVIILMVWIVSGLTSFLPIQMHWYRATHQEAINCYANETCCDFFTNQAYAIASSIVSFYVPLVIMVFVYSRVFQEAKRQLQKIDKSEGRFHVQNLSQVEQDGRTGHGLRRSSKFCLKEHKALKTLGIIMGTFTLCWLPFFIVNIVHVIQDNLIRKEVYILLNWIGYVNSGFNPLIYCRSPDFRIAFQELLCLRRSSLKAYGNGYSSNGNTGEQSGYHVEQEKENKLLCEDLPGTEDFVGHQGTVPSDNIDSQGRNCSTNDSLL
How it was run: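 Assay format: CHO-ADRB2 cells, 18-20hr seeding at 37C/5% CO2, then compound plus 1nM isoproterenol agonist mix for 0.5hr RT. Homogeneous time-resolved fluorescence cAMP detection after 1hr, expressed as 665/615 nm ratio.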

[19] = biological target: D(2) dopamine receptor (Homo sapiens) (UniProt P14416); test: Dopamine D2 receptor (DRD2) small molecule agonists, cell-based qHTS assay (AID 1963594); also: nearly all actives have a fitted effect of over 35% in size
D(2) dopamine receptor (Homo sapiens), sequence (P14416 whole entry, looked up): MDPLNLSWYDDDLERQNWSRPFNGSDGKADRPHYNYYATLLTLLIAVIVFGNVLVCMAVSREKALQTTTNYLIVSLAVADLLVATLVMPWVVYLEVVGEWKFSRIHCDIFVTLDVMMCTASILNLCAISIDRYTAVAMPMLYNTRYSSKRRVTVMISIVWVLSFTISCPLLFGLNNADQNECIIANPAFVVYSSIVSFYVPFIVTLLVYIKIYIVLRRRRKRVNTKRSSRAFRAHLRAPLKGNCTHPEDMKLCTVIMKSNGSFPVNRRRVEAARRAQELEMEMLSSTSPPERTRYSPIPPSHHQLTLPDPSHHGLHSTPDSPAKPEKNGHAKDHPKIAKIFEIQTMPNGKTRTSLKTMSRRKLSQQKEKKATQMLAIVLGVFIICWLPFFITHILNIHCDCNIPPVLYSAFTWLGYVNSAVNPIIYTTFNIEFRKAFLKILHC
How it was run: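 cAMP accumulation in DRD2-HEK293 cells measured by HTRF after 1 h detection; compounds added 10 min before NKH477 (200nM […]) forskolin-analogue stimulation, 30 min at room temperature, with Ro20-1724 present at 0.1 mM final.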

[20] = biological target: D(2) dopamine receptor (Homo sapiens) (UniProt P14416); test: Dopamine D2 receptor (DRD2) small molecule antagonists, cell-based qHTS assay (AID 1963595; active = well fitted inhibition curve with a large enough effect in the signal ratio in the repeat runs, with a control signal flat; the % refers to the signal ratio)
How it was run: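 Antagonist mode in DRD2-HEK293 cells: after compound addition with 0.1 mM Ro20-1724, cells received quinpirole (12 nM) and NKH477 (200 nM) for 30 min at room temperature; HTRF cAMP read after 1 h detection.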

Compound | Potency [1] | Potency [2] | Potency [3] | Potency [4] | Potency [5] | Potency [6] | Potency [7] | Potency [8] | Potency [9] | Potency [10] | Potency [11] | Potency [12] | Potency [13] | Potency [14] | Potency [15] | Potency [16] | Potency [17] | Potency [18] | Potency [19] | Potency [20]
O=C1CCCCCCCCCCC1 | inactive | inactive | inactive | inactive | inactive | inactive | inactive | inactive | inactive | inactive | inactive | inactive | inactive | inactive | inactive | inactive | inactive | inactive | inactive | inactive
CCCCCCCCCCCCS | inactive | inactive | inactive | inactive | inactive | inactive | inactive | inactive | inactive | inactive | inactive | inactive | inactive | inactive | inactive | inactive | inactive | inactive | inactive | inactive
O=C(O)Cc1cccc2ccccc12 | inactive | inactive | inactive | inactive | inactive | inactive | inactive | inactive | inactive | inactive | inactive | inactive | inactive | inactive | inactive | inactive | inactive | inactive | inactive | inactive
CCCCCCCC(=O)OCC(COC(=O)CCCCCCC)OC(=O)CCCCCCC | inactive | inactive | inactive | inactive | inactive | inactive | inactive | inactive | inactive | inactive | inactive | inactive | inactive | inactive | inactive | inactive | inactive | inactive | inactive | inactive
C=CC(C)(C)C | inactive | inactive | inactive | inactive | inactive | inactive | inactive | inactive | inactive | inactive | inactive | inactive | inactive | inactive | inactive | inactive | inactive | inactive | inactive | inactive
Cc1cccc(O)c1C | inactive | inactive | inactive | inactive | inactive | inactive | inactive | inactive | inactive | inactive | inactive | inactive | inactive | inactive | inactive | inactive | inactive | inactive | inactive | inactive
CC(=O)Oc1c(C)c(C)c2c(c1C)CC[C@@](C)(CCC[C@H](C)CCC[C@H](C)CCCC(C)C)O2 | inactive | inactive | inactive | inactive | inactive | inactive | inactive | inactive | inactive | inactive | inactive | inactive | inactive | inactive | inactive | inactive | inactive | inactive | inactive | inactive
C=Cc1ccc(C)cc1 | inactive | inactive | inactive | inactive | inactive | inactive | inactive | inactive | inactive | inactive | inactive | inactive | inactive | inactive | inactive | inactive | inactive | inactive | inactive | inactive
NC(N)=S | inactive | inactive | inactive | inactive | inactive | inactive | inactive | inactive | inactive | inactive | inactive | inactive and 37.5 µM (active) | inactive and 54.9 µM (active) | inactive | inactive | inactive | inactive | inactive | inactive | inactive
CCCCOC(=O)COc1ccc(Cl)cc1Cl | inactive | 69.4 µM (active) and inactive | inactive | inactive | inactive | inactive | inactive | inactive | inactive | inactive | inactive | inactive | inactive | inactive | inactive | inactive | inactive | inactive | inactive | inactive
COCCCN | inactive | inactive | inactive | inactive | inactive | inactive | inactive | inactive | inactive | inactive | inactive | inactive | inactive | inactive | inactive | inactive | inactive | inactive | inactive | inactive
C=C(C)C(=O)Nc1ccc(Cl)c(Cl)c1 | inactive | 55 µM (active) and 43.1 µM (active) | inactive | inactive | inactive | inactive | inactive | inactive | inactive | inactive | inactive | inactive | inactive | inactive | inactive | inactive | inactive | inactive | inactive | –
CCCN(CCC)C(=O)SCC | inactive | inactive | inactive | inactive | inactive | inactive | inactive | inactive | inactive | inactive | inactive | inactive | inactive | inactive | inactive | inactive | inactive | inactive | inactive | inactive
CCCCCCCCCC | inactive | inactive | inactive | inactive | inactive | inactive | inactive | inactive | inactive | inactive | inactive | inactive | inactive | inactive | inactive | inactive | inactive | inactive | inactive | inactive
CC(=O)Nc1ccc(CC(=O)O)cc1 | inactive | inactive | inactive | inactive | inactive | inactive | inactive | inactive | inactive | inactive | inactive | inactive and 410 nM (active) | inactive | inactive | inactive | inactive | inactive | inactive | inactive | inactive

— PubChem BioAssay (Tox21)
